Measured values as given in the supplement of paper PMC8975748.
Counter-ions that a name gives are not always drawn. ± gives the standard deviation of the averaged measurements.

Key:
[1] = system: Saccharomyces cerevisiae BY4741 SeMeCo community; assay: mean cell size (pixel area) (pixels); higher = larger cells; settings: 10 µM; 24 h; SM minimal medium
Procedure, shortened: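 In this assay, mean cell pixel area per well was obtained from automated confocal images of paraformaldehyde-fixed yeast analysed in Harmony. The cells were a Saccharomyces cerevisiae BY4741 community with four plasmids, each complementing one auxotrophy and carrying a fluorescent marker, grown for 24 h in SM medium with drug at a final 10 µM in 384-well plates. Values are averaged across 3 replicates. Same SeMeCo high-content imaging drug screen: Selleck FDA-approved drugs at 10 µM, 24 h in SM medium, 384-well plates, 3 replicates.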

[2] = system: Saccharomyces cerevisiae BY4741 SeMeCo community; assay: z-score of prototroph abundance vs DMSO median; higher = larger share of this subpopulation than in DMSO controls; settings: 10 µM; 24 h; SM minimal medium; subpopulation (auxotrophy): Prototroph
Procedure, shortened: (§1)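 Four plasmids, each restoring a single auxotrophy and encoding a distinct fluorescent protein, were carried by a Saccharomyces cerevisiae BY4741 community. After overnight growth to OD600 1.0 and dilution to 0.3, 70 µl per well was grown for 24 h in minimal SM medium on 384-well plates acoustically predosed with library drugs at 10 µM final. Following paraformaldehyde fixation, automated confocal microscopy was used, with single-auxotroph fluorescent strains defining thresholds and autofluorescence correction. Subpopulation abundance was then scored as a z-score against the vehicle-well median.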

[3] = system: Saccharomyces cerevisiae BY4741 SeMeCo community; assay: z-score of subpopulation abundance vs DMSO median, subpopulation auxotrophic for M; higher = larger share of this subpopulation than in DMSO controls; settings: 10 µM; 24 h; SM minimal medium; subpopulation (auxotrophy): M
Procedure, shortened: as §1

[4] = system: Saccharomyces cerevisiae BY4741 SeMeCo community; assay: z-score of subpopulation abundance vs DMSO median, subpopulation auxotrophic for L; higher = larger share of this subpopulation than in DMSO controls; settings: 10 µM; 24 h; SM minimal medium; subpopulation (auxotrophy): L
Procedure, shortened: as §1

[5] = system: Saccharomyces cerevisiae BY4741 SeMeCo community; assay: z-score of subpopulation abundance vs DMSO median, subpopulation auxotrophic for U; higher = larger share of this subpopulation than in DMSO controls; settings: 10 µM; 24 h; SM minimal medium; subpopulation (auxotrophy): U
Procedure, shortened: as §1

[6] = system: Saccharomyces cerevisiae BY4741 SeMeCo community; assay: z-score of subpopulation abundance vs DMSO median, subpopulation auxotrophic for LM; higher = larger share of this subpopulation than in DMSO controls; settings: 10 µM; 24 h; SM minimal medium; subpopulation (auxotrophy): LM
Procedure, shortened: as §1

[7] = system: Saccharomyces cerevisiae BY4741 SeMeCo community; assay: z-score of subpopulation abundance vs DMSO median, subpopulation auxotrophic for HU; higher = larger share of this subpopulation than in DMSO controls; settings: 10 µM; 24 h; SM minimal medium; subpopulation (auxotrophy): HU
Procedure, shortened: as §1

[8] = system: Saccharomyces cerevisiae BY4741 SeMeCo community; assay: z-score of subpopulation abundance vs DMSO median, subpopulation auxotrophic for UM; higher = larger share of this subpopulation than in DMSO controls; settings: 10 µM; 24 h; SM minimal medium; subpopulation (auxotrophy): UM
Procedure, shortened: as §1

[9] = system: Saccharomyces cerevisiae BY4741 SeMeCo community; assay: z-score of subpopulation abundance vs DMSO median, subpopulation auxotrophic for HL; higher = larger share of this subpopulation than in DMSO controls; settings: 10 µM; 24 h; SM minimal medium; subpopulation (auxotrophy): HL
Procedure, shortened: as §1

[10] = system: Saccharomyces cerevisiae BY4741 SeMeCo community; assay: z-score of subpopulation abundance vs DMSO median, subpopulation auxotrophic for HLU; higher = larger share of this subpopulation than in DMSO controls; settings: 10 µM; 24 h; SM minimal medium; subpopulation (auxotrophy): HLU
Procedure, shortened: as §1

[11] = system: Saccharomyces cerevisiae BY4741 SeMeCo community; assay: z-score of subpopulation abundance vs DMSO median, subpopulation auxotrophic for HLM; higher = larger share of this subpopulation than in DMSO controls; settings: 10 µM; 24 h; SM minimal medium; subpopulation (auxotrophy): HLM
Procedure, shortened: as §1

[12] = system: Saccharomyces cerevisiae BY4741 SeMeCo community; assay: z-score of subpopulation abundance vs DMSO median, subpopulation auxotrophic for HUM; higher = larger share of this subpopulation than in DMSO controls; settings: 10 µM; 24 h; SM minimal medium; subpopulation (auxotrophy): HUM
Procedure, shortened: as §1

[13] = system: Saccharomyces cerevisiae BY4741 SeMeCo community; assay: z-score of subpopulation abundance vs DMSO median, subpopulation auxotrophic for LUM; higher = larger share of this subpopulation than in DMSO controls; settings: 10 µM; 24 h; SM minimal medium; subpopulation (auxotrophy): LUM
Procedure, shortened: as §1

[14] = system: Saccharomyces cerevisiae BY4741 SeMeCo community; assay: z-score of subpopulation abundance vs DMSO median, subpopulation auxotrophic for HLUM; higher = larger share of this subpopulation than in DMSO controls; settings: 10 µM; 24 h; SM minimal medium; subpopulation (auxotrophy): HLUM
Procedure, shortened: as §1

[15] = system: Saccharomyces cerevisiae BY4741 SeMeCo community; assay: z-score of subpopulation abundance vs DMSO median, subpopulation auxotrophic for H; higher = larger share of this subpopulation than in DMSO controls; settings: 10 µM; 24 h; SM minimal medium; subpopulation (auxotrophy): H
Procedure, shortened: as §1

[16] = system: Saccharomyces cerevisiae BY4741 SeMeCo community; assay: z-score of subpopulation abundance vs DMSO median, subpopulation auxotrophic for HM; higher = larger share of this subpopulation than in DMSO controls; settings: 10 µM; 24 h; SM minimal medium; subpopulation (auxotrophy): HM
Procedure, shortened: as §1

| SMILES | mean cell size [1] | z-score of prototroph abundance [2] | z-score of subpopulation abundance [3] | z-score of subpopulation abundance [4] | z-score of subpopulation abundance [5] | z-score of subpopulation abundance [6] | z-score of subpopulation abundance [7] | z-score of subpopulation abundance [8] | z-score of subpopulation abundance [9] | z-score of subpopulation abundance [10] | z-score of subpopulation abundance [11] | z-score of subpopulation abundance [12] | z-score of subpopulation abundance [13] | z-score of subpopulation abundance [14] | z-score of subpopulation abundance [15] | z-score of subpopulation abundance [16] |
| --- | --- | --- | --- | --- | --- | --- | --- | --- | --- | --- | --- | --- | --- | --- | --- | --- |
| Cc1onc(-c2ccccc2Cl)c1C(=O)N[C@@H]1C(=O)N2[C@@H]1SC(C)(C)[C@@H]2C(=O)O [Cloxacillin Sodium] | 12.44 ± 0.058 | -1.62 | 0.44 | 0.15 | 0.9 | 0.63 | 0.86 | 1.46 | -0.33 | 0.44 | 0.97 | 2.07 | 1.65 | 1.38 | – | – |
| CCCCc1oc2ccc(NS(C)(=O)=O)cc2c1C(=O)c1ccc(OCCCN(CCCC)CCCC)cc1 [Dronedarone HCl] | 12.24 ± 0.057 | -0.15 | -0.05 | 0.34 | – | 0.28 | 0.78 | -0.63 | 1.2 | 2.17 | 1.9 | -0.2 | 0.59 | 0 | 1.17 | 1.04 |
| Nc1cc(C(Cl)=C(Cl)Cl)c(S(N)(=O)=O)cc1S(N)(=O)=O [Clorsulon] | 12.46 ± 0.016 | -0.96 | -0.33 | 0.16 | – | – | 0.32 | 0.16 | 0.48 | 0.22 | 0.02 | 0.92 | 1.09 | 0.24 | 0.76 | 0.02 |
| CC(C(=O)O)c1ccc2c(c1)CC(=O)c1ccccc1S2 (configuration not stated) [Zaltoprofen] | 12.82 ± 0.12 | – | 1.11 | -0.47 | – | -0.57 | -0.7 | -1.01 | -0.14 | -0.03 | 0.64 | -0.7 | -0.71 | -0.59 | – | 0.46 |
| Cc1nc(NC(=O)N2CCC[C@H]2C(N)=O)sc1-c1ccnc(C(C)(C)C(F)(F)F)c1 [Alpelisib (BYL719)] | 12.6 ± 0.23 | -0.14 | -0.14 | -1.04 | 0.93 | -1.01 | 0.49 | – | -0.35 | -0.75 | -0.12 | 0.48 | -0.87 | -0.78 | 0.36 | – |
| COCCCN1CCC(NC(=O)c2cc(Cl)c(N)c3c2OCC3)CC1 [Prucalopride Succinate] | 12.5 ± 0.32 | -1.55 | 0.77 | -0.33 | 0.93 | -0.18 | 1.07 | 1.44 | 0.16 | 1.78 | 1.1 | 1.42 | – | – | -0.29 | 0.63 |
| CCCc1nn(C)c2c(=O)[nH]c(-c3cc(S(=O)(=O)N4CCN(C)CC4)ccc3OCC)nc12 [Sildenafil] | – | 1.69 | -1.17 | -1.03 | -0.11 | -0.52 | 0.7 | -0.73 | – | -0.35 | -1.11 | -0.61 | -0.21 | 0.26 | – | -0.93 |
| Nc1ccc(S(=O)(=O)NC(=O)c2ccccc2)cc1 [Sulfabenzamide] | – | 0.8 | -0.05 | -0.13 | -0.51 | -0.72 | -0.03 | -1.04 | -0.91 | 0.61 | 0.11 | -1.03 | -0.19 | 0.15 | -0.19 | -0.23 |
